Eight molecules from PubChem BioAssay (NCI) can be followed below.

Test systems include HCT-15 colon; HT29 colon; SNB-75 CNS; SNB-19 CNS; U251 CNS; PC-3 prostate; SK-MEL-5 melanoma; UACC-62 melanoma; LOX IMVI melanoma; SK-MEL-28 melanoma; SK-MEL-2 melanoma; EKVX NSCLC; SN12C renal; UO-31 renal; TK-10 renal; ACHN renal; CAKI-1 renal; A498 renal; CCRF-CEM leukemia; MOLT-4 leukemia.
Common to all, as to assay: NCI-60 one-dose screen, 48 h (100 = growth as untreated, 0 = no growth, -100 = all killed)
What all share (conditions): 10 µM unless noted

Compounds without any hit were thinned out: in the full panel of roughly 83,000, 20% have a hit.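 Assay: single dose, 48 h. Readout: percent growth (0 = no net growth; negative = cell death). Active: <10.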 Values without a mark were called inactive. Activity calls are given as the source filed them.

With `COc1ccncc1C#Cc1cncc(C(=O)Nc2ccc(CN3CCN(C)CC3)c(C(F)(F)F)c2)c1`, the growth with HCT-15 colon is 16.9%; in the assay on HT29 colon it was 15.2%; in the assay on SNB-75 CNS, 65.7%; in the assay with SNB-19 CNS, 70.1%; in the assay on U251 CNS, 62%; in the assay with PC-3 prostate, 42.4%. Also, the growth with SK-MEL-5 melanoma is 34.2%; in the assay on UACC-62 melanoma, 26.4%; in the assay with LOX IMVI melanoma, -6.87% (active); in the assay with SK-MEL-28 melanoma, 18.2%; with SK-MEL-2 melanoma, -0.485% (active); in the assay with EKVX NSCLC it was 38.4%. Further, the growth is 17.7% with SN12C renal; 11.7% with UO-31 renal; 50.6% in the assay on TK-10 renal; 13.2% with ACHN renal; 15.4% in the assay with CAKI-1 renal; 28.9% in the assay with A498 renal. The growth was 12.3% in the assay on CCRF-CEM leukemia and 22.5% in the assay on MOLT-4 leukemia.
`O=c1[nH]c2c(s1)CCCC2CN1CCCCC1` (centres undefined): the growth in the assay with HCT-15 colon was 107%; in the assay on HT29 colon, 95.2%; in the assay on SNB-75 CNS, 83.8%; in the assay on SNB-19 CNS, 110%; in the assay on U251 CNS, 102%; in the assay on PC-3 prostate it was 91.9%. The growth in the assay on SK-MEL-5 melanoma is 99.8%; with UACC-62 melanoma, 113%; in the assay on LOX IMVI melanoma, 95.5%; in the assay with SK-MEL-28 melanoma, 99.3%; in the assay on SK-MEL-2 melanoma it was 97.2%; in the assay with EKVX NSCLC, 105%. For the same molecule, the growth was 103% in the assay on SN12C renal; 89.3% in the assay with UO-31 renal; 93% in the assay on TK-10 renal; 97.6% with ACHN renal; 99% in the assay with CAKI-1 renal; 95.8% in the assay with A498 renal. The growth in the assay on CCRF-CEM leukemia was 109%.
Take `Cc1c2c(cc[n+]1Cc1ccccc1)c1ccc(OCc3ccccc3)cc1n2Cc1ccccc1`: the growth with HCT-15 colon was 39.2%; in the assay on HT29 colon it was -48.7% (active); with SNB-75 CNS, -18% (active); in the assay on SNB-19 CNS, -13.3% (active); in the assay on U251 CNS, -80.2% (active); in the assay on PC-3 prostate, -44.8% (active). For the same molecule, the growth with SK-MEL-5 melanoma is -99.4% (active); in the assay on UACC-62 melanoma, -87.1% (active); in the assay on LOX IMVI melanoma, -93.2% (active); in the assay with SK-MEL-28 melanoma, -56.5% (active); with SK-MEL-2 melanoma, -36% (active); in the assay on EKVX NSCLC, -28.8% (active). Also, the growth in the assay with SN12C renal is -86.6% (active); in the assay on UO-31 renal it was -18.2% (active); with TK-10 renal, 11.8%; in the assay on ACHN renal, 8.54% (active); with CAKI-1 renal, -5.76% (active); in the assay with A498 renal it was -34.5% (active). For the same molecule, the growth in the assay on CCRF-CEM leukemia is -16.2% (active); with MOLT-4 leukemia, -51% (active).
For `COc1ccc(-c2nc3sccn3c2/C=C/C(=O)c2cc(OC)c(OC)c(OC)c2)cc1`, the growth was 40.2% in the assay on HCT-15 colon; 46.9% with HT29 colon; 37.2% in the assay with SNB-75 CNS; 59.9% with SNB-19 CNS; 43.1% with U251 CNS; 32.2% in the assay with PC-3 prostate. Besides, the growth in the assay with SK-MEL-5 melanoma was -10.9% (active); with UACC-62 melanoma it was 46.6%; in the assay with LOX IMVI melanoma it was 41.4%; in the assay on SK-MEL-28 melanoma, 84.2%; in the assay with SK-MEL-2 melanoma, 43.9%; with EKVX NSCLC, 60%. In addition, the growth in the assay with SN12C renal is 62.5%; with UO-31 renal, 17.6%; in the assay on TK-10 renal, 82.7%; in the assay on ACHN renal, 55.7%; in the assay with CAKI-1 renal it was 42.4%; with A498 renal, 84.9%.
Regarding `O=c1[nH]nc(-c2ccc(Br)cc2)cc1Cc1ccc(O)cc1`, the growth with HCT-15 colon was 105%; in the assay with HT29 colon it was 103%; in the assay on SNB-75 CNS, 91.9%; with SNB-19 CNS, 81.2%; in the assay with U251 CNS, 105%; in the assay with PC-3 prostate, 80.4%. The growth was 87.1% in the assay with SK-MEL-5 melanoma; 85.6% with UACC-62 melanoma; 97.4% in the assay with LOX IMVI melanoma; 104% in the assay with SK-MEL-28 melanoma; 107% in the assay on SK-MEL-2 melanoma; 51.7% with EKVX NSCLC. Besides, the growth with SN12C renal is 90.5%; in the assay with UO-31 renal it was 77.3%; with TK-10 renal, 139%; with ACHN renal, 105%; with CAKI-1 renal, 98.1%; in the assay with A498 renal, 103%. For the same molecule, the growth with CCRF-CEM leukemia is -9.56% (active); in the assay with MOLT-4 leukemia, 17.9%.
In the case of `COc1ccc(CNC(=O)COc2ccc(/C=N/Nc3nc4ccccc4s3)cc2)cc1`, the growth is 31% in the assay with HCT-15 colon; 35.5% in the assay with HT29 colon; -2.77% (active) in the assay on SNB-75 CNS; 36.8% in the assay on SNB-19 CNS; 21.6% in the assay with U251 CNS; 15.5% with PC-3 prostate. For the same molecule, the growth in the assay with SK-MEL-5 melanoma was 23.6%; in the assay on UACC-62 melanoma it was 34%; in the assay on LOX IMVI melanoma, 46.5%; in the assay with SK-MEL-28 melanoma, 35.2%; with SK-MEL-2 melanoma, 63.9%; in the assay on EKVX NSCLC it was 52%. The growth is 30.8% in the assay on SN12C renal; 60.7% in the assay with UO-31 renal; 86.9% in the assay with TK-10 renal; 8.13% (active) with ACHN renal; 27.9% in the assay with CAKI-1 renal; -19.5% (active) in the assay on A498 renal. In addition, in the assay with CCRF-CEM leukemia, the growth is 62.4%.
`Cc1ccc(C2CC(c3cccc(Nc4ccncc4)c3)=NN2c2ccccc2)cc1` (centres undefined): the growth with HCT-15 colon is -82.6% (active); with HT29 colon, -42% (active); with SNB-75 CNS, -95.6% (active); in the assay with SNB-19 CNS it was -76.8% (active); in the assay with U251 CNS it was -54.1% (active); with PC-3 prostate, -66.7% (active). For the same molecule, the growth in the assay with SK-MEL-5 melanoma was -94.1% (active); in the assay with UACC-62 melanoma, -94.9% (active); in the assay on LOX IMVI melanoma, -100% (active); with SK-MEL-28 melanoma it was -98.9% (active); in the assay on SK-MEL-2 melanoma it was -64.6% (active); with EKVX NSCLC, -51.9% (active). The growth is -93.1% (active) in the assay on SN12C renal; -100% (active) in the assay on UO-31 renal; -83.6% (active) in the assay with TK-10 renal; -99.8% (active) with ACHN renal; -94.6% (active) with CAKI-1 renal; 30.7% in the assay on A498 renal. The growth in the assay with CCRF-CEM leukemia was -24.5% (active).
Regarding `COc1ccc(NC(=O)c2sc3nc(C)c(C(=O)c4ccc(OC)cc4)cc3c2N)cc1`, the growth in the assay with HCT-15 colon is 35.8%; in the assay on HT29 colon, 7.92% (active); in the assay on SNB-75 CNS, 21.2%; in the assay on SNB-19 CNS it was 65.2%; with U251 CNS, 39.7%; with PC-3 prostate it was 56.4%. Moreover, the growth is 35.1% in the assay on SK-MEL-5 melanoma; 46.1% in the assay on UACC-62 melanoma; 54.2% in the assay on LOX IMVI melanoma; 64.9% in the assay on SK-MEL-28 melanoma; 23% in the assay on SK-MEL-2 melanoma; 68.5% in the assay with EKVX NSCLC. Further, the growth is 63.8% in the assay on SN12C renal; 45.5% in the assay on UO-31 renal; 55% in the assay with TK-10 renal; 82.8% with ACHN renal; 42.6% with CAKI-1 renal; -3.91% (active) with A498 renal. Besides, the growth in the assay on CCRF-CEM leukemia is 36%.
